# Only some compounds are listed: those with a hit (about 5.4% of all), similar ones and a draw of the others.
# PHOSPHO1 block – PHOSPHO1 (human) inhibition. 290,000 compounds, 1.1% hits. Q8TCT1. recombinant PHOSPHO1, absorbance phosphatase assay. inhibition, % at 13.3 µM; in the data active = inhibition above about 60%
# Target sequence (Q8TCT1 whole entry, looked up): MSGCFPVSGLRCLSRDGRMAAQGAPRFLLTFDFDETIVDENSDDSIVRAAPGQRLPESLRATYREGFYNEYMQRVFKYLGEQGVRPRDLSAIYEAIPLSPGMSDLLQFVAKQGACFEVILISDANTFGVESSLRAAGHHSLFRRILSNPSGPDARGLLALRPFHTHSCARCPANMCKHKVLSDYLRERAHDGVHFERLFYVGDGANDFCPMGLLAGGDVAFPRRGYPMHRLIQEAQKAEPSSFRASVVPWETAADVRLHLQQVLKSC
# aDG glyco up – increases alpha dystroglycan glycosylation. Pro5-aDG cells, alpha-DG glycosylation AlphaScreen (IIH6); 0% Pro5, 100% B10-LARGE cell signal. activation, % at 10 µM. 360,000 compounds, 0.22% hits. AID 624168;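 active = activation of at least 8% versus controls, or a plate z-score of at least 8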;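 also: Pro5 are CHO cells carrying HIG-tagged alpha-DG that lacks glycosylation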
# rCAG RNA binder – molecules binding r(CAG) RNA repeats | r(CAG) RNA repeat, TO-PRO-1 dye displacement fluorescence | AID 651821 | 370,000 compounds, 1.3% hits | inhibition, % at 3 µM;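 active = inhibition above the plate cutoff, the mean of all test compounds on that plate plus 3 SD, cut at about 35% in these data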;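 also: 0% = DMSO alone and 100% = 100 µM mitoxantrone as full dye displacement; higher means more dye released from RNA so lower well fluorescence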
# A3A deaminase – human APOBEC3A DNA deaminase inhibition. inhibition, % at 20 µM. P31941. recombinant A3A, FAM/TAMRA ssDNA deamination fluorescence. AID 493011. 330,000 compounds, 0.41% hits;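 active = at least 40% inhibition at 20 µM here, with at most 30% in a related deaminase screen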;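 also: plate controls were A3A with DMSO for no effect and wells lacking A3A enzyme for full effect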
# Target sequence (P31941 whole entry, looked up): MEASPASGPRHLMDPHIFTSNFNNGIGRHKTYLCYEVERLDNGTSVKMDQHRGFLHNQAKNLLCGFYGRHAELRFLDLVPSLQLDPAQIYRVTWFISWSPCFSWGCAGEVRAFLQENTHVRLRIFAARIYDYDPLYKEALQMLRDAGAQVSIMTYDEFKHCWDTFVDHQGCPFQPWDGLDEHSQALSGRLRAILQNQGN
# ALR inh – inhibitors of human sulfhydryl oxidase ALR. P55789. purified ALR, DTT oxidation, H2O2 HRP-luminol luminescence. inhibition, % (concentration not given with the values). 290,000 compounds, 3.8% hits;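 active = mean replicate inhibition above about 79%, with every replicate also reaching it, limit read from the data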
# A3G deaminase – blocks human APOBEC3G single-stranded DNA deamination | recombinant A3G, ssDNA deamination FAM/TAMRA fluorescence | Q9HC16 | AID 493012 | inhibition, % at 20 µM | 330,000 compounds, 0.28% hits;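 active = inhibition of at least 40% at 20 µM, with no more than 30% in the related APOBEC3A deaminase screen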;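 also: plate controls were DMSO wells with A3G for no effect and wells lacking A3G enzyme for full effect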
# An asterisk follows results filed as active; x = no result shown.
SMILES,PHOSPHO1 block,aDG glyco up,rCAG RNA binder,A3A deaminase,ALR inh,A3G deaminase
Cc1ccc(Cn2cc(COC(=O)N3CCCC3)nn2)cc1,x,x,1,x,x,x
CCc1nnc(SCc2ccc(C(=O)OC)o2)n1N,30,0,2,2,97*,-4
COc1ccccc1NC(=O)Nc1nc(C(N)CCc2ccccc2)cs1 (configuration not stated),x,4,22,x,x,x
Cn1cnnc1SCC(=O)NNC(=O)c1ccc([N+](=O)[O-])cc1,x,0,1,1,-9,-2
O=C(N/N=C/c1sc(=O)n(-c2ccccc2)c1Cl)c1ccncc1,3,0,-2,-3,98*,-4
O=C(Cn1nc(-c2ccccc2)ccc1=O)NCCc1ccc(F)cc1,x,x,2,x,x,x
Cn1c(=O)c(Oc2cc(Cl)cc(Cl)c2)nc2ccccc21,-6,0,0,-2,98*,-4
Cc1ccc(CNC(=O)c2ccc(N3CCCC3=O)cc2)cc1,-1,0,-2,2,-27,0
Cc1c(OC(C)C(=O)N[C@H](C(=O)O)c2ccccc2)ccc2c3c(c(=O)oc12)CCCC3 (some centres not stated),23,0,30,0,96*,-3
c1ccc2nc(N3CCCC3)c(N3CCCC3)nc2c1,11,0,-4,2,99*,1
O=[N+]([O-])c1cc([N+](=O)[O-])c(Oc2c(F)ccc(F)c2F)cc1NN1CCCCC1,-7,0,1,0,96*,-4
C[C@H]1CNC(=O)c2c(C(=O)NC3CCN(C(=O)OC(C)(C)C)CC3)ncn21,x,0,-2,x,x,x
Cc1ccccc1NC(=O)CSc1nc2[nH]c(=O)cc(O)c2s1,x,0,24,-4,x,-13
Cc1c(Cl)c(-c2n[nH]c(=S)n2-c2ccccc2)nn1C,-21,0,0,-2,92*,29
Cn1c(SCC(=O)Nc2ccc(C(=O)O)cc2)nnc1-c1ccccn1,x,x,1,x,x,x
Cc1[nH]c2ccccc2c1-c1csc(NC(=O)CSCCO)n1,52,0,3,-8,99*,3
O=P(O)(Cc1ccccc1)c1ccccc1,x,0,0,x,x,x
Clc1cccc(Cl)c1CSc1nnc(/C=C/c2ccccc2)o1,66*,0,6,-4,-18,-7
O=C(Nc1nnc(-c2cccs2)o1)c1cc(-c2ccccc2)nc2ccccc12,-6,0,44*,0,x,-3
CC(=O)N1NC(=Nc2ccccc2)SC1(C)C,16,2,-4,-4,98*,-6
Cc1cccc(-c2nc(CS(=O)CC(=O)NC3CCCCC3)c(C)o2)c1 (configuration not stated),4,0,-4,-6,99*,-6
CSc1nc2ccc(NS(=O)(=O)c3ccc(Br)s3)cc2s1,12,0,27,0,x,-4
CC(C)(C)c1ccc(C(=O)O/N=C(\N)c2ccccc2)cc1,x,0,-2,-1,0,-6
CC(COc1ccc(C#N)cc1)CN1CCC(C(O)(c2ccccc2)c2ccccc2)CC1 (configuration not stated),x,x,3,x,x,x
COc1cccc(N2CCN(S(=O)(=O)c3cn(C)cn3)CC2)c1,28,0,-3,-2,96*,-2
SMILES,PHOSPHO1 block,aDG glyco up,rCAG RNA binder,A3A deaminase,ALR inh,A3G deaminase
CCN(CCO)Cc1cc(=O)oc2cc3c(cc12)CCC3,26,0,1,-1,87*,-3
Oc1ccc(-c2cnc3ccccc3n2)cc1,x,0,4,-4,98*,-9
O=C(CSc1ccccc1)N1CCC(Oc2cccnc2)CC1,x,x,6,x,x,x
CCOc1c(Cl)cc(CNCc2ccccn2)cc1OC,23,0,0,0,-3,-5
Cc1ccc(NC(=S)NNC(=O)c2cnccn2)cc1,x,x,2,x,x,x
COC(=O)C1=C(C)N(Cc2ccc(C(F)(F)F)cc2)C(=NCc2ccc(C(F)(F)F)cc2)NC1c1ccccc1 (configuration not stated),x,x,6,x,x,x
CCCCn1c(NCc2ccccc2O)nc2ccccc21,2,0,1,0,98*,0
COc1ccccc1NS(=O)(=O)c1cccc(C(=O)NN)c1,22,0,11,0,-3,-5
O=C(Nc1ccc(O)cc1)/C(=C\C=C\c1ccccc1)NC(=O)c1ccccc1,16,0,7,-1,73,-3
COc1cc(/C=C(/C#N)c2nc3ccccc3[nH]2)ccc1OCc1ccc(C(=O)O)o1,-6,0,40*,4,2,-1
O=c1c2ccccc2n(Cc2ccno2)n1[C@@H](Cc1ccccc1)Cn1cc(-c2ccc(-c3ccccc3)cc2)nn1,x,x,10,x,x,x
O=c1c(Cl)c(N2CCN(c3ccccc3)CC2)cnn1C12CC3CC(CC(C3)C1)C2,-7,0,-3,1,86*,-4
COc1cc(-c2cc(=O)c3c(O)c(OC)c(OC)c(O)c3o2)ccc1O,44,0,13,9,99*,9
Nc1ccccc1OCP(=O)(c1ccccc1)c1ccccc1,10,0,-2,2,96*,3
COc1ccccc1C(=O)N1CCCC(c2nc(-c3cccs3)no2)C1 (configuration not stated),x,x,0,x,x,x
Cc1ccc(NC(=O)NNC(=O)CCn2nc(C)c([N+](=O)[O-])c2C)cc1C,x,x,1,x,x,x
COC(=O)[C@H]1C[C@@]2(c3ccccc3)c3ccccc3N[C@H]2N1,x,x,2,x,x,x
O=C(O)CCN1C(=O)C(=C2CCCCCC2)SC1=S,-8,3,5,0,6,-7
O=S(=O)(Nc1ccc(N2CCCCC2)cc1)c1cccc2cccnc12,1,0,3,-3,98*,-4
COC(=O)[C@]12C[C@H](CC(=O)NCc3ccc(C)o3)C(=O)N(Cc3cccc4ccccc34)C1=C[C@H](C(C)C)O[C@@H]2C1CC1,x,x,5,x,x,x
CC(=O)c1c(C)oc2c1C(=O)c1ccccc1C2=O,1,9.8*,-2,x,-11,x
CC(C)COc1ccc(N)cc1OCC(C)C,-18,-1,1,-1,99*,-3
COc1ccc(CN(Cc2ccc(C(=O)O)cc2)C(=S)Nc2ccccc2Cl)cc1OC,2,0,15,-2,8,-7
O=C(Nc1ccccc1Cl)c1ccc2ccccc2c1,x,0,-1,-5,0,-3
CC(C)C(=O)N1CCN(c2ccccc2N)CC1,-4,0,2,9,99*,-3
COc1ccc(OC)c(Nc2nc(-c3sc(NC(=O)CC(C)C)nc3C)cs2)c1,65*,1,28,-5,-37,-5
COc1ccc(C(=O)Nc2ccc(C(=O)N3CCCCC3C)cc2)c(OC)c1OC (configuration not stated),75*,0,-8,1,0,3
C=CCNc1nc(C(=O)OCC(=O)c2ccc(Cl)cc2)cs1,x,0,11,0,98*,1

# Screening results from PubChem BioAssay.
